Inconclusive results are not listed. Activity calls are given as the source filed them. The calls were made as follows, unless noted: active = hit-call score of the fitted dose curve at least 0.9, where 1 is the maximum; inactive = score below 0.9.
What was measured:
[1] = CCTE_Harrill_HTTr_Viability_MCF7: CCTE's 6-hour Cell Viability Assessment for the High-Throughput Transcriptomics (HTTr) Platform, in MCF-7 cells cultured in DMEM + 10% fetal bovine serum, Harrill Lab (AID 2284010)
Method in brief: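 Eight-point concentration series, six-hour exposure. Propidium iodide exclusion imaged to assess membrane integrity as a cytotoxicity readout; bidirectional fitting was done with DMSO as negative control and activity baseline.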

[2] = CCTE_Harrill_HTTr_Apoptosis_MCF7: CCTE's 6-hour Apoptosis Assessment for the High-Throughput Transcriptomics (HTTr) Platform, in MCF-7 cells cultured in DMEM + 10% fetal bovine serum, Harrill Lab (AID 2284011)
Method in brief: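 MCF-7 (DMEM + 10% FBS), 384-well; 8-pt dilution series, 6 h chemical exposure; caspase-3/7 activation via CellEvent Caspase 3/7 Green, HCI; bidirectional fit vs DMSO.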

[3] = CCTE_Harrill_HTTr_CellCount_MCF7: CCTE's Cell Proliferation Assessment for the High-Throughput Transcriptomics (HTTr) Platform, Harrill Lab (AID 2284012; active = hit-call score of the fitted dose curve at least 0.9, where 1 is the maximum;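 also: count of Hoechst-stained nuclei per well by high-content imaging in MCF-7 cells; cells exposed to compound for six hours; intended direction is loss of nuclei count meaning fewer cells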)
Method in brief: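 For this full-screen endpoint, MCF-7 cultures received eight compound dilutions for six hours. Well nuclei counts from Hoechst imaging were analyzed relative to DMSO.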

[4] = CCTE_Shafer_MEA_acute_burst_number: CCTE's Neural Acute Assay for Single-Electrode Bursts, Shafer Lab (AID 2284013)
Method in brief: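 Burst totals were derived with adaptive spike detection (8x rms threshold) on filtered signals from rat cortical cultures; change relative to pre-treatment baseline after 40-min compound exposure (0.03-40 uM) was fitted in the negative direction against DMSO.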

[5] = CCTE_Shafer_MEA_acute_burst_duration_mean: CCTE's Neural Acute Assay for Mean Burst Duration, Shafer Lab (AID 2284014);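 also: hits are decreases in mean burst duration relative to DMSO controls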
Method in brief: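 Acute exposure of mature rat cortical networks (DIV 13 or 15) grown on microelectrode arrays to 0.03-40 uM compound. Mean burst duration compared with the 40-min pre-dose baseline over a 40-min post-dose recording at 37 C.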

[6] = CCTE_Shafer_MEA_acute_per_burst_spike_number_mean: CCTE's Neural Acute Assay for Average Number of Spikes Per Burst, Shafer Lab (AID 2284015);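 also: hits are decreases in mean spikes per burst versus baseline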
Method in brief: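 Primary rat cortical neurons on 48-well MEA plates, treated on DIV 13 or 15 at 0.03-40 uM. Spontaneous activity recorded 40 min before and 40 min after compound at 37 C; percent change in mean spikes per single-electrode burst per well, fitted in the loss direction versus DMSO.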

[7] = CCTE_Shafer_MEA_acute_burst_percentage_mean: CCTE's Neural Acute Assay for Percentage of Spikes in a Burst, Shafer Lab (AID 2284017)
Method in brief: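 Primary rat cortical neurons on 16-electrode MEA wells; 40 min baseline recorded at DIV 13 or 15, then 40 min after compound (0.03-40 uM) at 37 C. Well-mean fraction of spikes in single-electrode bursts; percent change from baseline, DMSO as negative control.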

[8] = CCTE_Shafer_MEA_acute_burst_percentage_std: CCTE's Neural Acute Assay for Standard Deviation of Burst Percentage, Shafer Lab (AID 2284018);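 also: fitted in the negative direction so actives lower burst percentage SD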
Method in brief: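 Primary rat cortical neurons on 16-electrode MEA wells were recorded 40 min at baseline (DIV 13 or 15), then 40 min after compound (0.03-40 uM), at 37 C. Well value is SD across electrodes of spikes-in-bursts/total spikes; endpoint is percent change, DMSO-referenced.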

[9] = CCTE_Shafer_MEA_acute_per_network_burst_spike_number_mean: CCTE's Neural Acute Assay for Average Number of Spikes in a Network Burst, Shafer Lab (AID 2284019)
Method in brief: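 Acute exposure of rat primary cortical networks (DIV 13/15) on MEAs; adaptive spike detection at 8x rms noise, 37 C. Percent change in spikes per network burst after 40 min with compound (0.03-40 uM), negative direction vs DMSO.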

[10] = CCTE_Shafer_MEA_acute_per_network_burst_spike_number_std: CCTE's Neural Acute Assay for Standard Deviation of Number of Spikes in a Network Burst, Shafer Lab (AID 2284020);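 also: fitted for decrease in spike-number SD versus DMSO so actives lower it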
Method in brief: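 Acute MEA exposure, rat cortical neurons, 0.03-40 uM. Per-well % change versus own baseline; DMSO as negative control.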

Measured: AC50

Nc1ccc(O)c(C(=O)O)c1
inactive: [1] | [2]

O=C(O)c1cccc(C(=O)O)n1
inactive: [1] | [2] | [3]

CC(O)COc1ccccc1 (stereo unspecified)
inactive: [1] | [2] | [3]

CCCCCCCCCCCC[N+](C)(C)Cc1ccccc1
active: [1] 68.8 µM | [2] 70.8 µM | [3] 70.3 µM

C=CC(C)(CCC=C(C)C)OC(C)=O (stereo unspecified)
inactive: [1] | [2] | [3]

Cc1ccc(N=Nc2c(O)ccc3ccccc23)c(C)c1
inactive: [1] | [2]

CCCCCCCCCCCCOC(=O)c1cc(O)c(O)c(O)c1
inactive: [1] | [2] | [3]

CCCCC(CC)C(=O)O (stereo unspecified)
inactive: [1] | [2] | [3]

O=C(NCc1ncc(C(F)(F)F)cc1Cl)c1c(Cl)cccc1Cl
inactive: [1] | [2]

O=S(=O)(O)c1ccccc1
inactive: [1] | [2]

CC(C)(O)C(=O)c1ccccc1
inactive: [1] | [2]

COc1cc(OC)nc(NC(=O)NS(=O)(=O)Nc2ccccc2C(=O)N(C)C)n1
inactive: [1] | [2]

CC(C)(C)C1CCCCC1O (stereo unspecified)
inactive: [1] | [2] | [3]

CN(Cc1cnc2nc(N)nc(N)c2n1)c1ccc(C(=O)N[C@@H](CCC(=O)O)C(=O)O)cc1
inactive: [1] | [2]

Nc1ccn([C@@H]2O[C@H](CO)[C@@H](O)C2O)c(=O)n1 (stereo partly specified)
inactive: [1] | [2] | [3]

CCCCCCCCCCCC(=O)O
inactive: [1] | [2] | [3]

CCCCC=O
inactive: [1] | [2] | [3] | [4] | [5] | [6] | [7] | [8] | [9] | [10]
